Laboratory results from the supplement of paper PMC6555819.

How the values were obtained:
Assay in all cases: PBM binding z-score (relative to random genomic background probes); higher = stronger binding; sequences stand for … in GC…GCGATTGACAGCGTAGAATGAAGG
[1] = test system: PPARg:RXRa DBDmut IVT, anti-RXR (DBD mutation: RXRa K156A/R161A, NR concentration 270 nM, RXRa partner concentration 90 nM)
In short: (§1)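 On custom Agilent 4×180K arrays, double-stranded probes with 34-nt variable regions carried direct-repeat seeds, single-nucleotide variants, half-site ablations or random human genomic background. Ligand-free nuclear receptor dimers were applied for 1 h, and binding was read with antibodies against each partner (one per run). Binding z-scores come from regression-normalized fluorescence, with the random background probes as reference.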

[2] = test system: PPARg:RXRa IVT, anti-PPARg (NR concentration 270 nM, RXRa partner concentration 90 nM)
In short: as §1

[3] = test system: PPARg DBDmut:RXRa IVT, anti-PPARg (DBD mutation: PPARg1 K132A/R137A, NR concentration 270 nM, RXRa partner concentration 90 nM)
In short: as §1

[4] = test system: PPARg DBDmut IVT, anti-PPARg (DBD mutation: PPARg1 K132A/R137A, NR concentration 270 nM)
In short: as §1

[5] = test system: PPARg homodimer (NR concentration 180 nM)
In short: as §1

[6] = test system: PXR:RXRa (NR concentration 270 nM, RXRa partner concentration 90 nM)
In short: as §1

[7] = test system: PXR homodimer (NR concentration 270 nM)
In short: as §1

[8] = test system: RARa:RXR (NR concentration 270 nM, RXRa partner concentration 90 nM)
In short: as §1

[9] = test system: RARa homodimer (NR concentration 270 nM)
In short: as §1

[10] = test system: RARb:RXRa (NR concentration 270 nM, RXRa partner concentration 90 nM)
In short: as §1

[11] = test system: RARb homodimer (NR concentration 270 nM)
In short: as §1

[12] = test system: RARg:RXRa (NR concentration 270 nM, RXRa partner concentration 90 nM)
In short: as §1

[13] = test system: RARg homodimer (NR concentration 270 nM)
In short: as §1

[14] = test system: RXRa DBDmut IVT, anti-RXR (DBD mutation: RXRa K156A/R161A, NR concentration 90 nM)
In short: as §1

[15] = test system: RXRa homodimer (NR concentration 180 nM)
In short: as §1

[16] = test system: THRa:RXRa (NR concentration 90 nM, RXRa partner concentration 90 nM)
In short: as §1

[17] = test system: THRa homodimer (NR concentration 90 nM)
In short: as §1

[18] = test system: VDR homodimer (NR concentration 270 nM)
In short: as §1

| Sequence | PBM binding z-score [1] | PBM binding z-score [2] | PBM binding z-score [3] | PBM binding z-score [4] | PBM binding z-score [5] | PBM binding z-score [6] | PBM binding z-score [7] | PBM binding z-score [8] | PBM binding z-score [9] | PBM binding z-score [10] | PBM binding z-score [11] | PBM binding z-score [12] | PBM binding z-score [13] | PBM binding z-score [14] | PBM binding z-score [15] | PBM binding z-score [16] | PBM binding z-score [17] | PBM binding z-score [18] |
| --- | --- | --- | --- | --- | --- | --- | --- | --- | --- | --- | --- | --- | --- | --- | --- | --- | --- | --- |
| ATCGAAAGGTCGACGAGGTGAGCATACACCGTTT | 0.211 | 2.48 | 1.06 | 0.825 | 1.88 | 2.91 | 0.446 | 3.9 | 0.74 | 3.9 | 2.94 | 4.4 | 4.53 | 1 | 4.49 | 3.75 | 1.18 | 0.518 |
| TCATATAGGCAAAGGTGAAAGTCGAACGATATGA | 2.2 | 2.33 | 0.797 | 0.292 | 0.811 | 1.04 | 0.14 | 2.02 | 0.326 | 1.74 | 1.42 | 1.59 | 1.08 | 0.694 | 2.3 | 1.22 | -0.37 | -0.123 |
| CTACCAAGGTGAACAAGATCGTTGATTACTATTC | 2.44 | 2.36 | 0.247 | 0.79 | 0.484 | 0.24 | -0.209 | 0.949 | 0.706 | 1.48 | 0.653 | 0.951 | 0.995 | 0.225 | 0.874 | 1.66 | 0.798 | -0.0814 |
| CTACCAAGGTGAACAAGGTCGTTGATTACTATTC | 2.26 | 2.58 | 0.576 | 0.29 | 0.831 | 2.96 | 1.95 | 2.45 | 0.346 | 2.16 | 2.1 | 1.73 | 1.67 | 1.41 | 1.91 | 3.2 | 1.81 | 2.28 |
| TCTATTAGTTGATTTGGGCAACCGAAACAGCGGA | 2.03 | 0.616 | 1.09 | 1.16 | 0.506 | 0.543 | 0.421 | 0.432 | 0.567 | 0.368 | -0.204 | 0.225 | 0.0812 | 1.3 | 0.406 | -0.0733 | 0.427 | 0.414 |
| CGAATTAGGTCATCCAGGACAGTGAATACATTGA | 8.48 | 8.35 | 3.83 | 2.81 | 2.25 | 2.36 | 1.3 | 2.86 | 1.08 | 4.14 | 3.34 | 4.29 | 5.18 | 2.45 | 3.1 | 4.01 | 2.77 | 2.04 |
| ATATGTAGGTTAAGGGTCATTGAGGTTGGTTCGC | 7.14 | 7.77 | 2.89 | 2.08 | 3.71 | 5.1 | 4.17 | 5.84 | 2.44 | 3.7 | 4.17 | 4.87 | 3.36 | 1.89 | 6.28 | 3.55 | 2.06 | 4.8 |
| TTGCCTAGGTCATGGGCCAGTATACCACGCGAAC | 1.44 | 3.33 | 0.457 | 0.0191 | 0.932 | 1.95 | -0.21 | 2.8 | -0.254 | 4.07 | 3.1 | 4.39 | 4.41 | 0.413 | 3.94 | 3.35 | 1.54 | 0.622 |
| ATCGAAAGGTGGTGAGGTGAGTATACAGAAAGGC | -0.246 | 0.807 | 0.968 | 1.51 | 0.911 | 0.257 | 0.574 | 0.614 | 0.646 | 0.849 | 1.13 | 0.717 | 0.846 | -0.654 | 0.748 | 1.8 | 1.23 | 0.366 |
| ATCTCTCGGTAAGACTCAGTTCAGTGAAGAACGC | 0.0945 | 0.262 | 0.647 | 0.946 | 1.35 | 1.2 | 1.82 | 0.858 | 1.21 | 0.565 | 1.05 | 0.265 | 0.481 | 0.833 | 0.224 | 0.746 | 1.17 | 2.06 |
| CGTCCAAGGTCAGCAGGTAAGTGAAAGCGACGTG | 2.46 | 2.83 | 0.325 | -0.0804 | 2.47 | 2.54 | -0.0164 | 3.47 | 1.22 | 5 | 3.74 | 5.27 | 5.92 | 2.48 | 3.94 | 3.46 | 2 | 0.856 |
| ACTAGCAGGCCAAGGGTCACTCACGATTAGTCCG | 1.04 | 3.8 | 0.074 | -0.149 | 1.92 | 3.09 | -0.277 | 3.55 | 0.389 | 3.45 | 3.79 | 3.91 | 2.97 | 0.459 | 3.93 | 2.56 | 0.409 | 1.07 |
| CCTGCTAGGTCATTGTCAGCTAATCTACAGTATG | 4.13 | 3.2 | 0.372 | 0.337 | 0.865 | 1.12 | -0.0805 | 1.77 | 0.00948 | 3.55 | 2.45 | 3.06 | 3.95 | 2.93 | 1.9 | 2.61 | 0.862 | 1.14 |
| ATATGTAGGTTTCATCCGGGTCATTCAGGCTATG | 4.9 | 4.69 | 1.71 | 1.7 | 1.33 | 2.86 | 2.28 | 2.55 | 0.582 | 1.43 | 2.53 | 1.62 | 0.901 | 1.35 | 2.07 | 3.22 | 2.18 | 3.21 |
| AGTCAAAGTTCACTAGCTAACGTAAGATTCAGCT | -0.129 | 1.99 | 0.927 | 0.426 | 1.85 | 3.57 | 1.99 | 2.79 | 0.935 | 4.56 | 3.22 | 4.66 | 5.41 | 4.14 | 3.53 | 1.4 | -0.145 | 3.78 |
| TCTAGATGGTCACGGAGGTCACACACGACGGGTA | 2.1 | 3.58 | 1.44 | 1.08 | 4.17 | 4.87 | 2.07 | 5.06 | 1.56 | 3.9 | 4.54 | 4.93 | 4.89 | 0.905 | 5.34 | 3.85 | 2.6 | 3.63 |
